Experimental data reported in the supplement of paper PMC11732987, “Enantioselective OTUD7B fragment discovery through chemoproteomics screening and high-throughput optimisation” (Communications Chemistry, 2025).

Target: COPS5 (UniProt Q92905)
Assay: log2 ratio of Biotin-Ahx-Ub-VS probe labelling (fragment/DMSO); higher = less target engagement (more negative = stronger competition), active = hit call of the paper (q ≤ 0.05, log2 ratio ≤ -1)
Details: compound concentration: 200 uM; treatment time: 3 h
Method: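 Competitive ABPP in HEK293T cell lysate. Lysates were treated with each chloroacetamide fragment at 200 µM for 3 h, then with Biotin-Ahx-Ub-VS (0.5 µM, 1 h), NeutrAvidin-enriched and analysed by diaPASEF LC-MS/MS. Protein LFQ was median-normalised; average log2 ratio is fragment/DMSO from an unpaired t-test (n=3 treated, n=44 DMSO). Hits: q ≤ 0.05, log2 ratio ≤ -1, unique peptides ≥ 2.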

COPS5, sequence (Q92905 whole entry, looked up, the tested form may be a part): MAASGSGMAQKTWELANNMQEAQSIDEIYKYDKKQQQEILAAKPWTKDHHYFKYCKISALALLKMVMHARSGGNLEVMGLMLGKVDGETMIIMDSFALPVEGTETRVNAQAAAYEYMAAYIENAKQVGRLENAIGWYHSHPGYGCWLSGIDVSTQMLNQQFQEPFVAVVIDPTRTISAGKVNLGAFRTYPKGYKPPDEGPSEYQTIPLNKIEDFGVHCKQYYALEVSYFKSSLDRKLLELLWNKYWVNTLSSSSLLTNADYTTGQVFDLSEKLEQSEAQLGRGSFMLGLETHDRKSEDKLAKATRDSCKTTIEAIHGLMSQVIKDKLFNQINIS

log2 ratio of Biotin-Ahx-Ub-VS probe labelling, inactive:
O=C(CCl)N1CCOC2(CCC2)CC1 -0.0213
Cl.O=C(CCl)N1CCC(n2nc3ccccc3n2)CC1 -0.532
COc1ccc(Cl)cc1NC(=O)CCl -0.0284
CC1CCc2onc(CNC(=O)CCl)c2C1 (stereo not given) 0.0922
Cc1ccc(CN(CCO)C(=O)CCl)cc1 -0.141
Cc1ccc(CN(C)C(=O)CCl)o1 0.0171
O=C(CCl)N1CCCC1c1ccsc1 (stereo not given) -0.0486
O=C(CCl)NCCc1ccc2c(c1)OCCO2 0.0882
O=C(CCl)N[C@H]1CC[C@@H](CO)CC1 0.0798
Cc1ccc2nnc(CNC(=O)CCl)n2c1 -0.118
O=C(CCl)Nc1ccc(F)cc1Cl -0.284
Cl.O=C(CCl)N1CCc2ncncc2C1 -0.0201
CC(NC(=O)CCl)c1ccc2[nH]ncc2c1 (stereo not given) -0.00941
NC(=O)C1CCCCN1C(=O)CCl (stereo not given) 0.234
Cc1nc(CNC(=O)CCl)c2ccccn12.Cl -0.109
COc1ccccc1C(C)NC(=O)CCl (stereo not given) 0.247
CC1Cc2ccccc2N1C(=O)CCl (stereo not given) 0.169
COc1ccc(CN(C)C(=O)CCl)cc1 -0.0998
CCCn1nccc1NC(=O)CCl -0.308
Cl.O=C(CCl)N1CCn2cncc2C1 -0.298
Cc1ccc(CC(CO)CNC(=O)CCl)cc1 (stereo not given) 0.0248
O=C(CCl)N1CCC(S(=O)(=O)c2ccc(F)cc2)CC1 -0.0227
CC(NC(=O)CCl)c1noc(Cc2ccccc2)n1 (stereo not given) 0.201
CN(CCc1ncc(Br)cn1)C(=O)CCl.Cl 0.2
COc1cccc(CN(C)C(=O)CCl)c1 0.0731
Cc1c(C#N)c(NC(=O)CCl)n(Cc2ccco2)c1C -0.146
O=C(CCl)Nc1cccc2ncccc12 0.251
Cc1cccnc1NC(=O)C1CCN(C(=O)CCl)CC1.Cl -0.025
Cc1ccccc1CN(C)C(=O)CCl 0.0682
Cl.O=C(CCl)NCc1ccnc(Oc2ccccc2F)c1 0.031
Cc1cc(C(=O)NC2CCN(C(=O)CCl)CC2)no1 0.0469
Cc1cc(NC(=O)CCl)n(-c2ccccc2)n1 -0.0499
O=C(CCl)N1CCC(C(=O)N2CCCCCC2)CC1 -0.0587
O=C(CCl)N(Cc1ccsc1)C1CC1 0.054
Cc1ccc(C)c(Oc2ccc(CNC(=O)CCl)cn2)c1.Cl -0.0158
CS(=O)(=O)c1ccc(NC(=O)CCl)cc1 0.0438
O=C(CCl)N1CCc2[nH]c3ccccc3c2C1 -0.0163
Cl.O=C(CCl)N1CCC(Cc2nccs2)C1 (stereo not given) 0.114
O=C(CCl)N1CCN(C(=O)Nc2ccccc2)CC1 -0.0124
O=C(CCl)N1CCC2(CCC(O)CC2)CC1 0.318
